Laboratory results published in PubChem BioAssay (NCI).
About 83,000 compounds went through this panel and 20% of them were active in at least one assay; those are over-represented in the sample as a whole.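 Single-concentration screen, 48 h exposure, 96-well plates. Endpoint: percent growth. Below 10 = active.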 Values without a mark were called inactive. Activity calls are given as the source filed them.

Experiments:
Test in all cases: NCI-60 one-dose screen, 48 h (100 = growth as untreated, 0 = no growth, -100 = all killed)
Conditions in all cases: 10 µM
[1] = system: HCT-15 colon
[2] = system: HT29 colon
[3] = system: SNB-75 CNS
[4] = system: SNB-19 CNS
[5] = system: U251 CNS
[6] = system: PC-3 prostate
[7] = system: SK-MEL-5 melanoma
[8] = system: UACC-62 melanoma
[9] = system: LOX IMVI melanoma
[10] = system: SK-MEL-28 melanoma
[11] = system: SK-MEL-2 melanoma
[12] = system: SN12C renal
[13] = system: UO-31 renal
[14] = system: TK-10 renal
[15] = system: ACHN renal
[16] = system: CAKI-1 renal
[17] = system: A498 renal
[18] = system: CCRF-CEM leukemia
[19] = system: MOLT-4 leukemia

Structure (SMILES)	growth [1]	growth [2]	growth [3]	growth [4] [%]	growth [5]	growth [6]	growth [7]	growth [8]	growth [9]	growth [10]	growth [11]	growth [12]	growth [13]	growth [14]	growth [15]	growth [16]	growth [17]	growth [18]	growth [19]
Cc1ccc(S(=O)(=O)Nc2cccc3[nH]c(C(F)(F)F)nc23)cc1	28.3%	4.99% (active)	-4.83% (active)	39.2	29.8%	17.2%	7.01% (active)	36.9%	41.4%	38.4%	2.59% (active)	47.8%	45.1%	36.7%	49.8%	25.9%	13.7%	13.6%	31.7%
COc1cc(-c2cc(/C=C/C(C)=O)[nH]n2)cc(OC)c1OC	65.7%	66.6%	84.7%	69.1	56.6%	71.3%	79%	84.6%	62%	97.4%	87.2%	67.5%	52.4%	73.8%	78.7%	55.2%	90.7%	20%	71.2%
c1ccc(OCCC[P+](c2ccccc2)(c2ccccc2)c2ccccc2)cc1	84.7%	4.29% (active)	-5.17% (active)	12.7	8.33% (active)	-0.485% (active)	-69.2% (active)	14.6%	2.53% (active)	26%	-11.5% (active)	10.4%	63.8%	18.1%	66%	76.6%	12.1%	1.67% (active)	0.0403% (active)
CCc1nn2c(-c3cc(OC)c(OC)c(OC)c3)c(-c3cc(OC)c(OC)c(OC)c3)nc2s1	77.9%	69.6%	-25.6% (active)	61.9	58.1%	82.9%	89.7%	63.1%	85.1%	85.8%	44.5%	85.9%	81.7%	73%	74%	71.4%	88.6%	80.8%	95.9%
COc1cc(-c2nc3cc(Cl)c(Cl)cc3[nH]2)ccc1OCC(=O)NN	65.2%	98%	106%	93	91.2%	73.8%	91%	27.5%	28.5%	96.4%	95.9%	78.7%	71.1%	126%	72.6%	41%	83.1%	59.8%	67.8%
O=c1ccc2nc(-c3ccccc3)nn(-c3ccccc3)c-2c1	-75.9% (active)	-53.5% (active)	93.3%	78	66.2%	43.5%	19.8%	30.1%	-51.9% (active)	26.4%	44.9%	40.2%	-97.5% (active)	-95.9% (active)	-96% (active)	-90.9% (active)	84.4%	-16.3% (active)	-37.9% (active)
COc1ccc(-c2nnc(COc3ccc(NC(=O)Nc4ccccc4)cc3F)o2)cc1	88.2%	100%	68.2%	86.8	85%	65.5%	89%	78%	89.6%	98.6%	79.4%	91.1%	68.9%	101%	77.6%	83.6%	64%	61.2%	58.7%
CC(C)C[C@H](NC(=O)Cn1ccc(Nc2ccccc2)cc1=O)B(O)O	72.1%	1.28% (active)	79.9%	68	65.9%	58.9%	2.17% (active)	25%	3.14% (active)	10.6%	-2.39% (active)	47.9%	53.9%	13.5%	10.1%	45.3%	-1.76% (active)	3.67% (active)	1.94% (active)
Cc1cnc(C=O)c2cccc([N+](=O)[O-])c12	70.7%	79.1%	69.6%	99.2	91.9%	79.9%	95.5%	103%	72.1%	111%	102%	86.8%	43.5%	108%	85.8%	86.3%	106%	11.5%	61%
COc1ccc(C2C=C(c3ccc(Cl)c(Cl)c3)N=C3SC(C)=CN32)cc1OC (centres undefined)	80.7%	62.9%	83.4%	79.4	69.2%	35.6%	85.1%	82.9%	56.2%	62.4%	79.2%	70.6%	60.7%	74.1%	68.3%	61.7%	105%	58.5%	48.8%
Cc1ccc(C(=O)O)c(N)c1C	99.7%	101%	82.6%	107	100%	94.6%	107%	103%	93.8%	122%	89.3%	106%	57.6%	122%	103%	92.6%	108%	93.4%	93.6%
C#Cc1ccc(-n2c(/C=C/c3cc(OC)c(OC)c(OC)c3)nc3ncccc3c2=O)cc1	48.6%	16%	34%	88.9	79.3%	43.8%	9.66% (active)	52.7%	56.9%	77.6%	-2.4% (active)	82.1%	45.8%	112%	60.5%	64.2%	24.5%	55.9%	65.2%
N#Cc1ncc(-c2cc(F)ccc2F)c(NC2CCCCCC2)n1	82.8%	94.7%	67.3%	64	9.98% (active)	60.7%	84.9%	60.9%	80.6%	80.8%	74.9%	80.8%	81.5%	101%	88.8%	88.2%	58.2%	81.3%	79.4%
COCCNCC(O)Cn1c2ccc(Cl)cc2c2cc(Cl)ccc21 (centres undefined)	-54.1% (active)	-15.5% (active)	40.7%	24	-5.49% (active)	8.25% (active)	-96.1% (active)	-73.3% (active)	-31.4% (active)	-26.3% (active)	-79.4% (active)	-91.9% (active)	-20% (active)	58.6%	10.5%	8.86% (active)	62.6%	-23.2% (active)	4.5% (active)
Cc1ccc2nc(-c3ccc(OCC(=O)N=Nc4c(O)[nH]c5ccccc45)cc3)[nH]c2c1	86.3%	41.2%	109%	50	6.05% (active)	7.33% (active)	94.3%	96.5%	39%	102%	104%	57.3%	96.1%	103%	95.6%	93.4%	93.2%	9.27% (active)	39.6%
COc1cc(-c2cc(-c3ccc(C)cc3)nc3nc(N)[nH]c(=O)c23)ccc1Oc1ccnc2cc(Cl)ccc12	88.7%	84.6%	67.5%	74.3	81%	70.5%	84%	86.9%	86.3%	88.3%	93%	74.2%	56.3%	120%	93.4%	83.2%	73.4%	40.6%	49.1%
